# This excerpt belongs to a sample that is enriched for hits.
# Cycloheximide cs: counter-screen for Shiga toxin inhibitors: cycloheximide protein synthesis inhibition | cell reporter, cycloheximide protein synthesis inhibition counterscreen | max response, % | actives 12% (n = 300,000) | AID 2314; in the data active = max response mostly above about 13%, no sharp cut-off; inactive = mostly below about 14%; note: read at 38.3 µM for the half of the compounds with a filed dose; 0% is about no effect
# NS1 inh: influenza NS1 inhibition. Potency, µM (doses to about 46.1 µM), without a hit: at the highest dose activity, positive = more growth. actives 0.4% (n = 270,000). AID 2326; calls by dose curve; note: potency is the fitted concentration of half-maximal effect; actives are rising curves; nearly all actives have a fitted effect of over 50% in size
#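 A cell-based growth assay was used: compounds that relieve NS1-induced slow growth of budding yeast raise OD600. Assay medium was yeast nitrogen base with ammonium sulphate and -URA supplement, pH 6.0, with 2% galactose.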
# Shiga inhibitor: inhibitors of Shiga toxin in Vero cells. Vero cells, Shiga toxin protein synthesis inhibition reporter. inhibition, % at 38.7 µM. actives 9.2% (n = 290,000). AID 2315; in the data active = inhibition mostly above about 28%, no sharp cut-off; inactive = mostly below about 43%; note: 0% is about no effect
# SARS PLpro yeast: inhibitors of SARS-CoV papain-like protease in yeast; S. cerevisiae expressing SARS-CoV PLpro, growth rescue; Potency, µM (doses to about 32.9 µM), without a hit: top-dose activity, positive = growth rescue, actives largely listed as activators; actives 0.19% (n = 330,000); AID 485353; calls by dose curve; note: potency is the fitted concentration of half-maximal effect; 0% is about no effect; nearly all actives have a fitted effect of over 55% in size
# TbPYK inhibitor: blocks Trypanosoma brucei pyruvate kinase. TbPYK enzyme, Kinase-Glo Plus ATP luminescence, 45 min. Potency, µM (titrated, usually from 76.8 µM), inactives show at the top dose activity, negative = inhibition, actives largely listed as inhibitors. actives 0.12% (n = 410,000); note: potency is the fitted concentration of half-maximal effect; % is set by controls: 0 for no effect and ±100 for the full control effect; nearly all actives have a fitted effect of over 50% in size
#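 TbPYK + substrate in 50 mM TEA pH 7.2, 100 mM KCl, 10 mM MgCl2, 0.05% BSA, 0.01% Tween-20; cpd pinned; ADP 130 uM final; 45 min RT; Kinase-Glo Plus 10 min; luminescence endpoint.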
# LmPK inhibitor: LmPK (Leishmania mexicana) enzyme inhibition; Q27686; actives 0.37% (n = 290,000); purified LmPK, Kinase-Glo ATP luminescence, 1 h; AID 1721; Potency, µM (doses to about 57.5 µM), without a hit: at the highest dose activity change, negative = inhibition, actives largely listed as inhibitors; note: potency is the fitted concentration of half-maximal effect; % is set by controls: 0 for no effect and ±100 for the full control effect
# Target sequence (Q27686 whole entry, looked up): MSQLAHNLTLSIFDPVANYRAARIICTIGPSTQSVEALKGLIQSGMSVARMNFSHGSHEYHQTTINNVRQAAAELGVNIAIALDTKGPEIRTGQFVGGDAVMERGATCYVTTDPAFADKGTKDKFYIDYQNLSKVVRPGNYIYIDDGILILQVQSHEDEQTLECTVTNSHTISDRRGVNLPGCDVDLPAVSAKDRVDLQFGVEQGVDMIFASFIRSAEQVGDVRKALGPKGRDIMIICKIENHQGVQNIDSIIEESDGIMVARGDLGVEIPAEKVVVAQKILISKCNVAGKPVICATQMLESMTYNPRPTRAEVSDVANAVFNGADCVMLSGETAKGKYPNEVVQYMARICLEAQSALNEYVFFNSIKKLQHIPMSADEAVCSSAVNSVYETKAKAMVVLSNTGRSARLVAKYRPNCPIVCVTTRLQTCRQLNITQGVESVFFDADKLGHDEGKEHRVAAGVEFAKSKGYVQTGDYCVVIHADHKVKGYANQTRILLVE
#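 Purified LmPK (0.1 nM) with 0.5 mM PEP and 0.1 mM ADP in imidazole buffer pH 7.2 with MgCl2/KCl, 1 h at room temperature. ATP formed was read by luciferase luminescence and normalized to no-enzyme and uninhibited controls.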
# * = called active by the depositor; ? = inconclusive; nt = no result given; [ ] = dose if it differs, or a comment. Unless noted, calls come from the whole dose curve; as a rule, active = well fitted curve in the direction sought with a large enough effect; inconclusive = small, poorly fitted or top-dose-only effect, or another doubt; inactive = no such curve, though single readings can be large; an effect the other way counts as inactive or inconclusive.
SMILES,Cycloheximide cs,NS1 inh,Shiga inhibitor,SARS PLpro yeast,TbPYK inhibitor,LmPK inhibitor
O=C(CSc1nc2cc([N+](=O)[O-])ccc2n1-c1ccccc1)NCc1ccc2c(c1)OCO2,-1.2,3.98µM*,17.7,10.8%,3.9%,6.7%
Cc1cc(C)c2nc(N3CCC(C(=O)NCC4CCCO4)CC3)sc2c1 (configuration not stated),21.0*,-9.7%,25.0,18.2%,0.6%,8.4%
CCCCNC(=O)c1c(CSc2ccccc2)noc1C(=O)NCc1ccccc1,-4.8,0.9%,-18.1,1.1%,2.5%,8.6%
CN(CC(=O)Nc1cccc(Cl)c1)S(=O)(=O)/C=C/c1ccccc1,nt,nt,nt,nt,-8.0%,nt
Cc1ccccc1CNC(=O)Cn1c(=O)c2cccn2c2cccnc21,nt,nt,nt,nt,-0.2%,nt
Clc1ccc2[nH]c3c(c2c1)CCc1cn[nH]c1-3,28.6*,-71.5%,70.3*,-51.3%,-5.0%,2.3%
CO[C@H]1C[C@@H]2CC[C@@H](C)[C@@](O)(O2)C(=O)C(=O)N2CCCC[C@@H]2C(=O)O[C@H]([C@H](C)C[C@@H]2CC[C@H](OCCO)[C@H](OC)C2)CC(=O)[C@H](C)C=C(C)[C@@H](O)[C@@H](OC)C(=O)[C@H](C)C[C@H](C)C=CC=CC=C1C,nt,nt,nt,nt,0.0%,nt
NC(=O)COc1ccc(-c2noc(COc3ccc(Cl)cc3)n2)cc1,nt,nt,nt,nt,2.2%,nt
O=C(Oc1ccc(/C=N/NC(=O)c2ccccn2)cc1)c1cccc(Br)c1,27.9*,15.6%,59.2*,-1.8%,1.4%,3.5%
C/C(=N\NC(=S)Nc1ccccc1C)C1Cc2ccccc2C(=O)O1 (configuration not stated),40.5*,0.5%,45.5,0.1%,-8.1%,2.3%
CCN1C(=O)CC(N2CCN(c3ccc(Cl)cc3)CC2)C1=O (configuration not stated),-1.5,-31.5%,-13.6,0.8%,0.3%,-0.3%
CC1CCCN(C(=O)c2ccc3c(c2)OCCO3)C1 (configuration not stated),nt,nt,nt,1.0%,1.9%,nt
CC(C)N(CCC(=O)c1ccc2ccccc2c1)Cc1ccccc1,nt,-33.7%,nt,nt,-0.3%,nt
Cc1cc(=O)n2[nH]c(N)c(N=Nc3ccccc3)c2n1,-3.2,10.0%,13.2,0.1%,-2.4%,-11.2%
COc1ccc(-c2oc3ccccc3c(=O)c2OC(C)=O)cc1,33.9*,nt,68.2*,-1.8%,-3.9%,-9.5%
O=C(c1ccc2c(c1)N(Cc1cccc(Cl)c1)C(=O)c1ccccc1S2(=O)=O)N1CCN(c2cccc(C(F)(F)F)c2)CC1,nt,nt,nt,nt,-1.4%,nt
CC(=O)c1ccc(N2CCN(C(=O)c3ccc(Cn4c(=O)[nH]c5ccccc5c4=O)cc3)CC2)cc1,nt,nt,nt,nt,3.0%,nt
O=C(Nc1nc2ccccc2s1)C1CCN(S(=O)(=O)c2cc([N+](=O)[O-])ccc2Cl)CC1,20.7*,-1.9%,49.7*,-1.3%,-17.2%,6.8%
Cc1cc(C)c2nc(-n3nc(C)cc3N)cc(C)c2c1,25.7*,21.9%,108.1*,0.2%,-3.5%,-0.7%
CCCOc1ccc(C2=NNC(=O)CC2)cc1,14.6*,-0.8%,12.2,-0.5%,-7.3%,-2.4%
O=C(NCc1cccs1)C1CCC(=O)N(Cc2cccc(C(F)(F)F)c2)C1 (configuration not stated),38.9*,0.5%,7.6,4.4%,-0.9%,1.9%
Cc1ccc(OCCCn2ccnc2)c(Br)c1,19.6*,-6.6%,32.5,nt,14.3%,-4.4%
CC(=O)NCCc1ccc(C(=O)Cn2cnc3ccccc3c2=O)cc1,79.4*,4.4%,78.2*,-1.6%,-6.4%,-2.7%
CCNC(=O)c1c(NC(=O)c2nc(S(=O)(=O)CC)ncc2Cl)sc2c1CCCC2,nt,nt,nt,nt,-2.7%,nt
Nc1cc(C(=O)OCC(=O)NNC(=O)c2ccccc2)ccc1Cl,nt,nt,nt,nt,-0.9%,nt
SMILES,Cycloheximide cs,NS1 inh,Shiga inhibitor,SARS PLpro yeast,TbPYK inhibitor,LmPK inhibitor
CC(C)CC(=O)Nc1ccc(-c2nnn(CC(=O)NCc3ccco3)n2)cc1,29.2*,7.5%,85.8*,1.6%,-5.2%,0.8%
COc1cc2ccccc2cc1C(=O)Nc1cc(-c2nc3ccccc3o2)ccc1C,nt,nt,nt,nt,0.5%,nt
COc1ccc(C(=O)NCCSc2ccccc2)cc1OC,32.9*,-4.9%,64.1*,-0.3%,?,2.1%
CCCCCC(=O)NNC(=O)c1ccc(F)cc1,-2.9,6.3%,-15.7,-7.6%,-3.2%,-4.7%
Oc1ccccc1C1=Nc2nc3ccccc3n2C(c2ccccc2)C1 (configuration not stated),49.2*,11.6%,84.4*,-14.2%,-0.1%,-6.5%
CN(CCc1ccccc1)Cc1ccccc1[N+](=O)[O-],17.2*,4.3%,41.8,-1.5%,6.9%,-2.6%
COc1ccc(CCN2C(=O)c3[nH]nc(-c4ccccc4O)c3C2c2ccc(OC)cc2)cc1 (configuration not stated),nt,nt,nt,nt,-3.8%,nt
C[C@@H]1CCC[C@]2(C)CCCC[C@@]12O,-2.9,nt,-5.1,nt,nt,nt
CCCCCSc1ncnc2c1sc1nc(N3CCOCC3)c3c(c12)CCCC3,nt,nt,nt,nt,-2.9%,nt
O=C1CCSc2c1ccc1ccccc21,nt,nt,nt,nt,-20.4%,nt
CC1(C)NC(=O)N(CCCOc2ccc(Br)cc2Cl)C1=O,40.0*,-36.2%,133.9*,-3.0%,3.5%,-8.6%
Cc1cc(C)cc(C(=O)Nc2ccc(N3CCCC3)cc2)c1,49.8*,2.4%,72.0*,-0.4%,-19.3%,-12.7%
COc1ccc(CN2CCNC(=O)C2CC(=O)N(C)CC2CCOCC2)cc1C (configuration not stated),-2.2,5.4%,-9.4,-7.9%,3.9%,-0.3%
Cc1csc2c(=O)sc(NC(=O)c3ccc(F)cc3)nc12,-2.6,-3.6%,13.7,0.5%,1.6%,-0.3%
O=C(c1cc2cc(Br)ccc2s1)N1CCOCC1,21.2*,nt,31.5,-2.9%,-3.3%,1.4%
CCOC(=O)Cc1c(C)nc2cc(-c3ccc(Cl)cc3)[nH]n2c1=O,5.0,1.4%,16.8,0.3%,4.0%,-8.8%
CC(=O)Nc1ccc(N=NC2C(=O)N(C(N)=S)N=C2C)cc1 (configuration not stated),20.8*,?,40.4,-2.0%,-3.5%,-2.9%
CC(=O)c1ccc(N2CCCCC2)c(F)c1,15.8*,3.9%,-5.4,0.0%,1.6%,8.5%
COc1cccc(OCc2cc(C(=O)N(Cc3nccn3C)C(C)C)no2)c1,11.1,-6.3%,-2.2,-2.8%,0.0%,-7.4%
Cn1c(SCc2ccc(Br)cc2)nc2c([nH]c3ccccc32)c1=O,nt,nt,nt,nt,4.2%,nt
O=C(Nc1cccc([N+](=O)[O-])c1)Nc1ccc2c(c1)CCC2,12.2*,-0.4%,29.7,-2.0%,1.5%,7.7%
COc1cc(NC(=O)Cn2c(=O)n(CC(=O)NCCc3ccc(OC)c(OC)c3)c(=O)c3sccc32)cc(OC)c1,nt,nt,nt,nt,-2.3%,nt
O=C(/C=C/c1c(F)cccc1Cl)Nc1ccc(S(=O)(=O)Nc2ncccn2)cc1,1.2,-0.3%,-9.2,-6.1%,-5.0%,-1.1%
CC1SCC(=O)N(CC(=O)Nc2ccc3c(c2)OCCO3)C1=O (configuration not stated),32.8*,nt,32.8,1.6%,-3.5%,1.3%
COc1ccc(NC(=O)CCC2CCCC2)cc1OC,18.5*,-49.2%,66.9*,-4.9%,-2.1%,-2.1%
COc1ccc(CC(=O)Nc2ccc(-c3nnc(-c4ccccc4)o3)cc2)cc1OC,15.3*,?,9.7,-6.6%,0.2%,0.8%
